{
  "source": "PubChem BioAssay (NCATS)",
  "note": "Results filed as inconclusive are left out. Entries that show only a call come without a potency. The source made the active and inactive calls. Calls follow the shape of the dose curve; as a rule, active = well fitted curve in the direction sought with a large enough effect; inconclusive = small, poorly fitted or top-dose-only effect, or another doubt; inactive = no such curve, though single readings can be large; an effect the other way counts as inactive or inconclusive. Potency is read from the fitted curve at half-maximal effect.",
  "data": [
    {"test": "qHTS of pediatric cancer cell lines to identify multiple opportunities for drug repurposing: Primary screen for BT-37 cells (AID 1347094)", "conditions": "BT-37 viability, CellTiter-Glo luminescence, 48 h; series mostly up to 57.3 µM", "method_in_brief": "(§1)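 CRCs from 8- or 11-point titrations (lowest final 0.59 nM NPC, 0.78 nM MIPE). Cell viability: CellTiter-Glo after 48 h incubation, 15 min room-temperature development, luminescence imaging.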", "values": [
      {"smiles": "CN1CCC(N(Cc2ccccc2)c2ccccc2)CC1", "Potency": "inactive"},
      {"smiles": "C[N+]1(C)[C@@H]2CC[C@H]1CC(OC(=O)C(CO)c1ccccc1)C2", "note": "(stereo not given in full)", "Potency": "inactive"},
      {"smiles": "COCC(=O)N(c1c(C)cccc1C)C(C)C(=O)OC", "note": "(stereo not given)", "Potency": "inactive"},
      {"smiles": "CCc1cc(OC)c(C[C@H](C)N)cc1OC", "Potency": "inactive"},
      {"smiles": "Cc1c(Cl)c(=O)oc2cc(OP(=O)(OCCCl)OCCCl)ccc12", "Potency": "inactive"},
      {"smiles": "CCOC(=O)NC(O)C(Cl)(Cl)Cl", "note": "(stereo not given)", "Potency": "inactive"},
      {"smiles": "CN1C(=O)CN=C(c2ccccc2)c2cc(Cl)ccc21", "Potency": "inactive"},
      {"smiles": "CCCN(CCC)CCc1c[nH]c2ccccc12", "Potency": "inactive"},
      {"smiles": "CC(C)[N+](C)(CCC(C(N)=O)(c1ccccc1)c1ccccc1)C(C)C", "Potency": "inactive"},
      {"smiles": "CCCCCCCCC(=O)NCc1ccc(O)c(OC)c1", "Potency": "1 nM (active)"},
      {"smiles": "CNC(=O)NC(O)C(Cl)(Cl)Cl", "note": "(stereo not given)", "Potency": "inactive"},
      {"smiles": "CCOC(=O)C1(c2ccccc2)CCN(CCc2ccc(N)cc2)CC1", "Potency": "inactive"},
      {"smiles": "c1ccc2nc(N3CCNCC3)ccc2c1", "Potency": "inactive"},
      {"smiles": "CC1N=C(N)OC1c1ccccc1", "note": "(stereo not given)", "Potency": "inactive"},
      {"smiles": "O=C(CBr)Nc1ccc(Cl)cc1C(=O)c1ccccc1F", "Potency": "inactive"},
      {"smiles": "ClCCCN1CCN(c2cccc(Cl)c2)CC1", "Potency": "inactive"},
      {"smiles": "C=CCOC(Cn1ccnc1)c1ccc(Cl)cc1Cl", "note": "(stereo not given)", "Potency": "inactive"},
      {"smiles": "COc1ccc2[nH]cc(CCN(C(C)C)C(C)C)c2c1", "Potency": "inactive"},
      {"smiles": "CC(Cc1ccccc1)NCCCCl", "note": "(stereo not given)", "Potency": "inactive"},
      {"smiles": "O=C1CN2CCOC2(c2ccccc2Cl)c2cc(Cl)ccc2N1", "note": "(stereo not given)", "Potency": "inactive"},
      {"smiles": "C[N+]1(CCC(C(N)=O)(c2ccccc2)c2ccccc2)CCCCC1", "Potency": "inactive"},
      {"smiles": "CCC(=O)C(CCN(C)C)(c1ccccc1)c1ccccc1", "Potency": "inactive"},
      {"smiles": "CN1C(=O)[C@@H](NC(=O)c2cc3ccccc3[nH]2)N=C(c2ccccc2)c2ccccc21", "Potency": "inactive"},
      {"smiles": "CC[C@H]1C[C@H]2[C@@H]3CCC4=CC(=O)CC[C@@H]4[C@H]3CC[C@]2(C)[C@H]1O", "Potency": "inactive"},
      {"smiles": "CCOC(C(=O)OCCN(C)C)(c1ccccc1)c1ccccc1", "Potency": "inactive"},
      {"smiles": "CC(C(O)c1ccccc1)N(C)C/C=C/c1ccccc1", "note": "(stereo not given)", "Potency": "inactive"},
      {"smiles": "C[C@]12CC[C@H](O)CC1=CC[C@@H]1[C@@H]2CC[C@]2(C)C(=O)CC[C@@H]12", "Potency": "inactive"},
      {"smiles": "COc1cc(C[C@@H](C)N)c(OC)cc1Br", "Potency": "inactive"},
      {"smiles": "CCC1(CC)C(=O)NC(=O)NC1=O", "Potency": "inactive"},
      {"smiles": "CC[C@H](O)C(C[C@H](C)N(C)C)(c1ccccc1)c1ccccc1", "Potency": "inactive"},
      {"smiles": "CN(C)C(=S)SSC(=S)N(C)C", "Potency": "872 nM (active)"},
      {"smiles": "CCC(=O)OC1(c2ccccc2)CCN(C)CC1", "Potency": "inactive"},
      {"smiles": "C[C@H]1C(=O)O[C@@H]2CCN3CC=C(COC(=O)[C@](C)(O)[C@]1(C)O)[C@H]23", "Potency": "inactive"},
      {"smiles": "COP(=O)(OC)OC=C(Cl)Cl", "Potency": "inactive"},
      {"smiles": "COc1cc(N)c(Cl)cc1C(=O)NC1CN2CCC1CC2", "note": "(stereo not given)", "Potency": "inactive"},
      {"smiles": "CCN(Cc1ccc(Cl)nc1)/C(=C/[N+](=O)[O-])NC", "Potency": "inactive"},
      {"smiles": "CCN(CC)CCOC(=O)C(C)(c1ccccc1)c1ccccc1", "Potency": "inactive"},
      {"smiles": "Cc1cccc(Cc2cnc[nH]2)c1C", "Potency": "inactive"},
      {"smiles": "Oc1c(Br)cc(Br)cc1Br", "Potency": "inactive"},
      {"smiles": "CN1C[C@@H](NS(=O)(=O)N(C)C)C[C@@H]2c3cccc4c3c(cn4C)C[C@H]21", "Potency": "inactive"}
    ]},
    {"test": "qHTS of pediatric cancer cell lines to identify multiple opportunities for drug repurposing: Primary screen for NB-EBc1 cells (AID 1347095)", "conditions": "NB-EBc1 neuroblastoma viability, CellTiter-Glo luminescence, 48 h; series mostly up to 46 µM", "method_in_brief": "as §1", "values": [
      {"smiles": "CN1CCC(N(Cc2ccccc2)c2ccccc2)CC1", "Potency": "inactive"},
      {"smiles": "C[N+]1(C)[C@@H]2CC[C@H]1CC(OC(=O)C(CO)c1ccccc1)C2", "note": "(stereo not given in full)", "Potency": "inactive"},
      {"smiles": "COCC(=O)N(c1c(C)cccc1C)C(C)C(=O)OC", "note": "(stereo not given)", "Potency": "inactive"},
      {"smiles": "CCc1cc(OC)c(C[C@H](C)N)cc1OC", "Potency": "inactive"},
      {"smiles": "Cc1c(Cl)c(=O)oc2cc(OP(=O)(OCCCl)OCCCl)ccc12", "Potency": "inactive"},
      {"smiles": "CCOC(=O)NC(O)C(Cl)(Cl)Cl", "note": "(stereo not given)", "Potency": "inactive"},
      {"smiles": "CN1C(=O)CN=C(c2ccccc2)c2cc(Cl)ccc21", "Potency": "inactive"},
      {"smiles": "CCCN(CCC)CCc1c[nH]c2ccccc12", "Potency": "inactive"},
      {"smiles": "CC(C)[N+](C)(CCC(C(N)=O)(c1ccccc1)c1ccccc1)C(C)C", "Potency": "inactive"},
      {"smiles": "CCCCCCCCC(=O)NCc1ccc(O)c(OC)c1", "Potency": "1 nM (active)"},
      {"smiles": "CNC(=O)NC(O)C(Cl)(Cl)Cl", "note": "(stereo not given)", "Potency": "inactive"},
      {"smiles": "CCOC(=O)C1(c2ccccc2)CCN(CCc2ccc(N)cc2)CC1", "Potency": "inactive"},
      {"smiles": "c1ccc2nc(N3CCNCC3)ccc2c1", "Potency": "inactive"},
      {"smiles": "CC1N=C(N)OC1c1ccccc1", "note": "(stereo not given)", "Potency": "inactive"},
      {"smiles": "O=C(CBr)Nc1ccc(Cl)cc1C(=O)c1ccccc1F", "Potency": "inactive"},
      {"smiles": "ClCCCN1CCN(c2cccc(Cl)c2)CC1", "Potency": "inactive"},
      {"smiles": "C=CCOC(Cn1ccnc1)c1ccc(Cl)cc1Cl", "note": "(stereo not given)", "Potency": "inactive"},
      {"smiles": "COc1ccc2[nH]cc(CCN(C(C)C)C(C)C)c2c1", "Potency": "inactive"},
      {"smiles": "CC(Cc1ccccc1)NCCCCl", "note": "(stereo not given)", "Potency": "inactive"},
      {"smiles": "O=C1CN2CCOC2(c2ccccc2Cl)c2cc(Cl)ccc2N1", "note": "(stereo not given)", "Potency": "inactive"},
      {"smiles": "C[N+]1(CCC(C(N)=O)(c2ccccc2)c2ccccc2)CCCCC1", "Potency": "inactive"},
      {"smiles": "CCC(=O)C(CCN(C)C)(c1ccccc1)c1ccccc1", "Potency": "inactive"},
      {"smiles": "CN1C(=O)[C@@H](NC(=O)c2cc3ccccc3[nH]2)N=C(c2ccccc2)c2ccccc21", "Potency": "inactive"},
      {"smiles": "CC[C@H]1C[C@H]2[C@@H]3CCC4=CC(=O)CC[C@@H]4[C@H]3CC[C@]2(C)[C@H]1O", "Potency": "inactive"},
      {"smiles": "CCOC(C(=O)OCCN(C)C)(c1ccccc1)c1ccccc1", "Potency": "inactive"},
      {"smiles": "CC(C(O)c1ccccc1)N(C)C/C=C/c1ccccc1", "note": "(stereo not given)", "Potency": "inactive"},
      {"smiles": "C[C@]12CC[C@H](O)CC1=CC[C@@H]1[C@@H]2CC[C@]2(C)C(=O)CC[C@@H]12", "Potency": "inactive"},
      {"smiles": "COc1cc(C[C@@H](C)N)c(OC)cc1Br", "Potency": "inactive"},
      {"smiles": "CCC1(CC)C(=O)NC(=O)NC1=O", "Potency": "inactive"},
      {"smiles": "CC[C@H](O)C(C[C@H](C)N(C)C)(c1ccccc1)c1ccccc1", "Potency": "inactive"},
      {"smiles": "CN(C)C(=S)SSC(=S)N(C)C", "Potency": "9440 nM (active)"},
      {"smiles": "CCC(=O)OC1(c2ccccc2)CCN(C)CC1", "Potency": "inactive"},
      {"smiles": "C[C@H]1C(=O)O[C@@H]2CCN3CC=C(COC(=O)[C@](C)(O)[C@]1(C)O)[C@H]23", "Potency": "29900 nM (active)"},
      {"smiles": "COP(=O)(OC)OC=C(Cl)Cl", "Potency": "inactive"},
      {"smiles": "COc1cc(N)c(Cl)cc1C(=O)NC1CN2CCC1CC2", "note": "(stereo not given)", "Potency": "inactive"},
      {"smiles": "CCN(Cc1ccc(Cl)nc1)/C(=C/[N+](=O)[O-])NC", "Potency": "inactive"},
      {"smiles": "CCN(CC)CCOC(=O)C(C)(c1ccccc1)c1ccccc1", "Potency": "inactive"},
      {"smiles": "Cc1cccc(Cc2cnc[nH]2)c1C", "Potency": "inactive"},
      {"smiles": "Oc1c(Br)cc(Br)cc1Br", "Potency": "inactive"},
      {"smiles": "CN1C[C@@H](NS(=O)(=O)N(C)C)C[C@@H]2c3cccc4c3c(cn4C)C[C@H]21", "Potency": "inactive"}
    ]}
  ]
}
